In the supplement of paper PMC11732987, “Enantioselective OTUD7B fragment discovery through chemoproteomics screening and high-throughput optimisation” (Communications Chemistry, 2025):

How the values were obtained:
Experiment in all cases: log2 ratio of Biotin-Ahx-Ub-VS probe labelling (fragment/DMSO); higher = less target engagement (more negative = stronger competition), active = hit call of the paper (q ≤ 0.05, log2 ratio ≤ -1)
Details in all cases: compound concentration: 200 uM; treatment time: 3 h
USP42 = target: T1, USP42 (UniProt Q9H9J4)
T1 sequence (whole entry): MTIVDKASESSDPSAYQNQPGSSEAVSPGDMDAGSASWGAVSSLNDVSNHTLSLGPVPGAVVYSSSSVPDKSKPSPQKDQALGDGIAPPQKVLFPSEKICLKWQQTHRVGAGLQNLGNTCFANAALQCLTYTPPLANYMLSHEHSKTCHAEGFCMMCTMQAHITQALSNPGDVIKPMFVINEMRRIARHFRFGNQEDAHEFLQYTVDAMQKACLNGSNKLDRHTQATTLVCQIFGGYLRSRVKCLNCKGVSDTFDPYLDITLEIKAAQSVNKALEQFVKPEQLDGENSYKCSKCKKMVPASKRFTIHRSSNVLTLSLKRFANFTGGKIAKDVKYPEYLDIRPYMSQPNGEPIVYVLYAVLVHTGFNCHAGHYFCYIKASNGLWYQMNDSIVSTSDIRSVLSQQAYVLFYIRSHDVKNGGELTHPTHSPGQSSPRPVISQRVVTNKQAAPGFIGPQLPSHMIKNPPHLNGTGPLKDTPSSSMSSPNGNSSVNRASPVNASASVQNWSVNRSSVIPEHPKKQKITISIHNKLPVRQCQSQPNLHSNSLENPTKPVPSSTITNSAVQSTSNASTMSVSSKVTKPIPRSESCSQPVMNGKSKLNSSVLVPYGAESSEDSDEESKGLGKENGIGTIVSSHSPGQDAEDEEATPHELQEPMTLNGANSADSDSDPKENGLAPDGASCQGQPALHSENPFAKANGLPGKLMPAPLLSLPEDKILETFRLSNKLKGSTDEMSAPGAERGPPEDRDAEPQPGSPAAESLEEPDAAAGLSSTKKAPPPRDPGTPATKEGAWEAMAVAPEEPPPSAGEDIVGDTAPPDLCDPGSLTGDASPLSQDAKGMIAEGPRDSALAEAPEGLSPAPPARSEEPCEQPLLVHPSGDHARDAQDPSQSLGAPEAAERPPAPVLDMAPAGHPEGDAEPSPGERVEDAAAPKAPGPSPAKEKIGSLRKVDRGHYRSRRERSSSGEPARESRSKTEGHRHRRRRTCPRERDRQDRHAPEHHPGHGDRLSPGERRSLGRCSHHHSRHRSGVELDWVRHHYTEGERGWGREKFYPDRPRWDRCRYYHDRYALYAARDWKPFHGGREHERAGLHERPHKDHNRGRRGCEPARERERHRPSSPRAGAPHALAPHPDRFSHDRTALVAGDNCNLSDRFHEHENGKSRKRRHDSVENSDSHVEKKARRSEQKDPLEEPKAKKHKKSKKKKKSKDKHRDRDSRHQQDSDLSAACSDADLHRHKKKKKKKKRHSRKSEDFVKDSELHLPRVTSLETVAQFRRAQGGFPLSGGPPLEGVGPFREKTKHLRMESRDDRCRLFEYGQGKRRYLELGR
Method in brief: (§1)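 Using Biotin-Ahx-Ub-VS at 0.5 µM final for 1 h, DUBs were labelled in HEK293T lysate (495 µg per sample) that had first been treated in triplicate with fragment at 200 µM or vehicle for 3 h. NeutrAvidin enrichment, LysC and trypsin digestion and diaPASEF LC-MS/MS followed. Spectronaut label-free quantities were global-median-normalised. Values are average log2 fragment/vehicle ratios by unpaired t-test, using proteins with ≥2 unique peptides.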

USP46 = USP46 (UniProt P62068)
Chain of USP46 (P62068 whole entry): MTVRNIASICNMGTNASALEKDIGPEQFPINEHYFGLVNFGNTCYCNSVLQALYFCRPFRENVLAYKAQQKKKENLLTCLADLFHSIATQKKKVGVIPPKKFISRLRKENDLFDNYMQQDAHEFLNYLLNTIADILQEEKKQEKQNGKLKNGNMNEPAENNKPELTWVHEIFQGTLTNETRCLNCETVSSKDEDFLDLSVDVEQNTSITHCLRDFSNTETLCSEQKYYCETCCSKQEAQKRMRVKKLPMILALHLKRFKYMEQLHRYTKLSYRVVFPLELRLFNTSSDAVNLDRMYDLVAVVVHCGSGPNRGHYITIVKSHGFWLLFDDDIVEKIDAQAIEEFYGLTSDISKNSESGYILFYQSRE
Method in brief: as §1

USP47 = target: T2, USP47 (UniProt Q96K76)
T2 sequence (whole entry): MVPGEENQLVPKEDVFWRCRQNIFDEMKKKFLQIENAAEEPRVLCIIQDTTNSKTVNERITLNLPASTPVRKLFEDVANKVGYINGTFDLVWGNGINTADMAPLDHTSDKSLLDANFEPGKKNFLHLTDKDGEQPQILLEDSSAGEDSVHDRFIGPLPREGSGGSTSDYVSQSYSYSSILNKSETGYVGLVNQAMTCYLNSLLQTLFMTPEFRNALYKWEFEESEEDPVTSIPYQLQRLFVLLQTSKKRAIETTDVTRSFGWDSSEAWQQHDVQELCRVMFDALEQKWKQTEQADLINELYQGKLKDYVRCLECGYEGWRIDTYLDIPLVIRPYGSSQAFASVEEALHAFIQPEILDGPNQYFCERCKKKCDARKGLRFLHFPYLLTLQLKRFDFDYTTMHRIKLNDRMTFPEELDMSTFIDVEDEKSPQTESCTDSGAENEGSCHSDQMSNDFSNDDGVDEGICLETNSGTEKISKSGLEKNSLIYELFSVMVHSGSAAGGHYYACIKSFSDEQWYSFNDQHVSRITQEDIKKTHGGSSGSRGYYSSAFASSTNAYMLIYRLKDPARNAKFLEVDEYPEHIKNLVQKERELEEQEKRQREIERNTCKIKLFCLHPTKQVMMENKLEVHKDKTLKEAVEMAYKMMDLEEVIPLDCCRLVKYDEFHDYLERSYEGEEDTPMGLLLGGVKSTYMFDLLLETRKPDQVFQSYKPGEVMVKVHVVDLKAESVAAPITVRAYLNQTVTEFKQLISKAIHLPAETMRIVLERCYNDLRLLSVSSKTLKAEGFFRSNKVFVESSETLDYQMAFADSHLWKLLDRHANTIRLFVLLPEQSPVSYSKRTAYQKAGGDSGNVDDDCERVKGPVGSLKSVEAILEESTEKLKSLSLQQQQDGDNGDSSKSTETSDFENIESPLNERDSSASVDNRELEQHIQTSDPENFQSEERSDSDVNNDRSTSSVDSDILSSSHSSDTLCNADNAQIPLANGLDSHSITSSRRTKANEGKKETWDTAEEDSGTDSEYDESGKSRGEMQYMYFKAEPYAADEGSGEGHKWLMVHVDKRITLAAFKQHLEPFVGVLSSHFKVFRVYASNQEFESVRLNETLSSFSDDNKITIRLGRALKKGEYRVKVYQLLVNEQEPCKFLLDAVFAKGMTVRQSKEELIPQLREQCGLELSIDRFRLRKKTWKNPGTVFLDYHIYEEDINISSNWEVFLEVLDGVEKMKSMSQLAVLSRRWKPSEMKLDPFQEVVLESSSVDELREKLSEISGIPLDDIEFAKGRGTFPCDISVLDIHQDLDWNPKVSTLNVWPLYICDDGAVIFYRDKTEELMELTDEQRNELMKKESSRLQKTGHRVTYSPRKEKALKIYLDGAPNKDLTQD
Method in brief: as §1

USP48 = target: T3, USP48 (UniProt Q86UV5)
T3 sequence (whole entry): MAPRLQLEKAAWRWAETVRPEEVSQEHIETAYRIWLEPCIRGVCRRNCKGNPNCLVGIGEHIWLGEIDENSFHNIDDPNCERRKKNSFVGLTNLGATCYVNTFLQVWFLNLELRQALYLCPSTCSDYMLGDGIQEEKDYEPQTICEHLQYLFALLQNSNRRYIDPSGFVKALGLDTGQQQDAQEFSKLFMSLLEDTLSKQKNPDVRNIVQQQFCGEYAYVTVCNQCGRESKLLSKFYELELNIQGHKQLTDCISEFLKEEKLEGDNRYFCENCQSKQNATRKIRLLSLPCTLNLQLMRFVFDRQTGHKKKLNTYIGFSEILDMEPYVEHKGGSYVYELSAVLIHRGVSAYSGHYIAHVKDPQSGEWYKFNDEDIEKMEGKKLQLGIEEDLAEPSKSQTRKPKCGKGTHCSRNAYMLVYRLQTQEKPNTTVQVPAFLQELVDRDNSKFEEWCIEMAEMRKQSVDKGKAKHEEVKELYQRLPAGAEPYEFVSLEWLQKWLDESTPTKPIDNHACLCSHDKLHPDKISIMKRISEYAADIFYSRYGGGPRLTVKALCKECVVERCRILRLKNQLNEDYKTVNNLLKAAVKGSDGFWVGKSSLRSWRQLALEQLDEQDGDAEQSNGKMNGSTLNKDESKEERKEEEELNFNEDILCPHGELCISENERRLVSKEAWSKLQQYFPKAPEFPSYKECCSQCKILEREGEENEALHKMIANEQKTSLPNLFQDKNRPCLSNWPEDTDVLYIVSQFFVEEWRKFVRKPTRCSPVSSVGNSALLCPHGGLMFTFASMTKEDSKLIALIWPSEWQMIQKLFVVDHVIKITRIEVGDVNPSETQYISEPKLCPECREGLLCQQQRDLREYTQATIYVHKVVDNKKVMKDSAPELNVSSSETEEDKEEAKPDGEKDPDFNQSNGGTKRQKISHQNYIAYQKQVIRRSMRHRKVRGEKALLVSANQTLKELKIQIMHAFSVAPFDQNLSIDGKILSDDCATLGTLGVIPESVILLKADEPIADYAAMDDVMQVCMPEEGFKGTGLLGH
Method in brief: as §1

USP5 = target: T4, USP5 (UniProt P45974)
T4 sequence (whole entry): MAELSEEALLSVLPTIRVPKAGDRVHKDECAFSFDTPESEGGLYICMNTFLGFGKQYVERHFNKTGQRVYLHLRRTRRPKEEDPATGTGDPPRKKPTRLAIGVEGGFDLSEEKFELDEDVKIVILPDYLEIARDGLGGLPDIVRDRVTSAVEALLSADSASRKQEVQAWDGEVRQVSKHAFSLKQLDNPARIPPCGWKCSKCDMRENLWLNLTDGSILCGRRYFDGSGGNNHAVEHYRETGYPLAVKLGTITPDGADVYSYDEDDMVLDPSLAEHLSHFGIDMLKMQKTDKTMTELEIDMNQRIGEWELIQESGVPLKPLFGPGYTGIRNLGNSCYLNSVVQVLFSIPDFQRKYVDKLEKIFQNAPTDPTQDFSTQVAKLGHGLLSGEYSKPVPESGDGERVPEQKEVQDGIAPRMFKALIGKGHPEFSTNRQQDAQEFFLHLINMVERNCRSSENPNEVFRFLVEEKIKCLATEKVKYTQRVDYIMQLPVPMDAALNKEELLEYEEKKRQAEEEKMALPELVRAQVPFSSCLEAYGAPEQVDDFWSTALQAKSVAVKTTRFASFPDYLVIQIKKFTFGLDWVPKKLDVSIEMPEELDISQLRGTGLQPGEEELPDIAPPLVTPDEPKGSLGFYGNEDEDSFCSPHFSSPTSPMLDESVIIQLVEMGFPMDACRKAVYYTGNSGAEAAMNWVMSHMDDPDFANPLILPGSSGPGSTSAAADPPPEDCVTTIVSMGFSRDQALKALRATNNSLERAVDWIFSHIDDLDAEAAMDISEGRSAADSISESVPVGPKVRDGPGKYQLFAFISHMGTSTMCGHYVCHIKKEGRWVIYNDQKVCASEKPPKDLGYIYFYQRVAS
Method in brief: as §1

USP54 = USP54 (UniProt Q70EL1)
Chain of USP54 (Q70EL1 whole entry): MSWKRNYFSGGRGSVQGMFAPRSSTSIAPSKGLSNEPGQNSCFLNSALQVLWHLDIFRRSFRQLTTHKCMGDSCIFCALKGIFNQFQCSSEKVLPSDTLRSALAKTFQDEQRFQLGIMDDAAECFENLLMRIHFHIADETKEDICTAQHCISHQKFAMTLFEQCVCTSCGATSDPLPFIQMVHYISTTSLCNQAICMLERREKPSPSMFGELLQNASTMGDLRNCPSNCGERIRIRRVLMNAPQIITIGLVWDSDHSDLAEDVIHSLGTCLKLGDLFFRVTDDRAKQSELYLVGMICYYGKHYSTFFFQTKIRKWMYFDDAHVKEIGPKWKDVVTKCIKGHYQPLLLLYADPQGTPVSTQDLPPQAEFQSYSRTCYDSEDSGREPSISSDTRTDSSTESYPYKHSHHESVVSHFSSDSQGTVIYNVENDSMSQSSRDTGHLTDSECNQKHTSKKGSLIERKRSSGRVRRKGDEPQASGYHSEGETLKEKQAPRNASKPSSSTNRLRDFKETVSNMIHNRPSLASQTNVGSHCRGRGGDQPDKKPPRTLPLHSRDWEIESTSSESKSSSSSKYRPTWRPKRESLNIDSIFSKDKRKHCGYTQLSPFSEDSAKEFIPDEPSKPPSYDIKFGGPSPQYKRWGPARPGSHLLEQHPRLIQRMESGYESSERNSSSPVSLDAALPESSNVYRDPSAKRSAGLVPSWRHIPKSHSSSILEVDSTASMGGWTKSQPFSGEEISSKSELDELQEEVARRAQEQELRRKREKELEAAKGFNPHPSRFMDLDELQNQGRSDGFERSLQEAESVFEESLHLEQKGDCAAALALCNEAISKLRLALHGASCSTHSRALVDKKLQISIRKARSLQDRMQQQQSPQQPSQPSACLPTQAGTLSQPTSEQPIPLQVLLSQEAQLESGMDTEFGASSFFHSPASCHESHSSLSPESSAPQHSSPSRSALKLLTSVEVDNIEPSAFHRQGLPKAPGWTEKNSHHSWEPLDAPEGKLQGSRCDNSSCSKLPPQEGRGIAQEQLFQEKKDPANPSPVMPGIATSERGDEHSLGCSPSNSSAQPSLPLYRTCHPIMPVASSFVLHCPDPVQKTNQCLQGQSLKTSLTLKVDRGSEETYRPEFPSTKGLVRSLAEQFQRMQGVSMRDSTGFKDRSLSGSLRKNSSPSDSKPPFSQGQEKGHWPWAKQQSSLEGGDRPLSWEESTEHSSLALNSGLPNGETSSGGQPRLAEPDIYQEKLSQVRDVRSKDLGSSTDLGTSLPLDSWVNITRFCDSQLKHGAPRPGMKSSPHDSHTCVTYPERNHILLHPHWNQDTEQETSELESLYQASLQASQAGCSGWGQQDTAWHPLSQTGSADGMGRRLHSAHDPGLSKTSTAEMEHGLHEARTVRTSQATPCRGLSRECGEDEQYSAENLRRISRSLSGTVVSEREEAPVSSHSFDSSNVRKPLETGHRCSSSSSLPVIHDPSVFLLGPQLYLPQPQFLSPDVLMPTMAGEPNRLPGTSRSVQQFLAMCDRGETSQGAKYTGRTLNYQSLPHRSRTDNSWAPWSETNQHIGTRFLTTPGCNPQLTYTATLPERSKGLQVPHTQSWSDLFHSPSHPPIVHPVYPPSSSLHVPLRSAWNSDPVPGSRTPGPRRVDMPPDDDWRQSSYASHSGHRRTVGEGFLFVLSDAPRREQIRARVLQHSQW
Method in brief: as §1

USP7 = USP7 (UniProt Q93009)
Chain of USP7 (Q93009 whole entry, looked up): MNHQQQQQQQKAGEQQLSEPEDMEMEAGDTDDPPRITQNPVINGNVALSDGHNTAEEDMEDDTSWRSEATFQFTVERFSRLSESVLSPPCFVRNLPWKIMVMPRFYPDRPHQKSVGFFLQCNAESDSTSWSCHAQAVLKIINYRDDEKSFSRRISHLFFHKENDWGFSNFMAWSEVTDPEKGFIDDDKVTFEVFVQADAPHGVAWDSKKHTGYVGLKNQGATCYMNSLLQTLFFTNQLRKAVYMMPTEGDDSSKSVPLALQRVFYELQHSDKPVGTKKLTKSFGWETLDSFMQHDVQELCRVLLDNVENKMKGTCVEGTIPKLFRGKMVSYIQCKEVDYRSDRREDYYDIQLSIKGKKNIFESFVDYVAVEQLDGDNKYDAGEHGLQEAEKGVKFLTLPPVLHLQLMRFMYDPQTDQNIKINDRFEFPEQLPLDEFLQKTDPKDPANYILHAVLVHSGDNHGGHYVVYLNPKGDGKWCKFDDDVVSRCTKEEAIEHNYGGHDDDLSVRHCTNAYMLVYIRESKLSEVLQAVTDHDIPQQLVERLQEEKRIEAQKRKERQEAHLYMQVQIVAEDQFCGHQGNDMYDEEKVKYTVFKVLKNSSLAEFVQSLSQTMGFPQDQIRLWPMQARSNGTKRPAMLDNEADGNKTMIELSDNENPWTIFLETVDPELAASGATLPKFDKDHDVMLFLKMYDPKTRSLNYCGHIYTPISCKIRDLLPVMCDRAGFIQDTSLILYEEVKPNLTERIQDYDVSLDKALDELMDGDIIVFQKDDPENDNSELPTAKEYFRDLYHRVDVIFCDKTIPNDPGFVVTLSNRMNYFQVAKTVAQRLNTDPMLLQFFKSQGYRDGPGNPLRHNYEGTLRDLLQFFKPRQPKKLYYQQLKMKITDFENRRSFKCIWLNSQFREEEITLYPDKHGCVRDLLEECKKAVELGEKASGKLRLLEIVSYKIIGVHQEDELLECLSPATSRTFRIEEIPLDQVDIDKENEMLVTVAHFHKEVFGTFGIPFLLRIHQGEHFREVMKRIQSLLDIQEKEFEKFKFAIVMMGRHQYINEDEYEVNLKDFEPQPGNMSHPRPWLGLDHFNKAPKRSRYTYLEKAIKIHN
Method in brief: as §1

USP8 = target: T5, USP8 (UniProt P40818)
T5 sequence (whole entry): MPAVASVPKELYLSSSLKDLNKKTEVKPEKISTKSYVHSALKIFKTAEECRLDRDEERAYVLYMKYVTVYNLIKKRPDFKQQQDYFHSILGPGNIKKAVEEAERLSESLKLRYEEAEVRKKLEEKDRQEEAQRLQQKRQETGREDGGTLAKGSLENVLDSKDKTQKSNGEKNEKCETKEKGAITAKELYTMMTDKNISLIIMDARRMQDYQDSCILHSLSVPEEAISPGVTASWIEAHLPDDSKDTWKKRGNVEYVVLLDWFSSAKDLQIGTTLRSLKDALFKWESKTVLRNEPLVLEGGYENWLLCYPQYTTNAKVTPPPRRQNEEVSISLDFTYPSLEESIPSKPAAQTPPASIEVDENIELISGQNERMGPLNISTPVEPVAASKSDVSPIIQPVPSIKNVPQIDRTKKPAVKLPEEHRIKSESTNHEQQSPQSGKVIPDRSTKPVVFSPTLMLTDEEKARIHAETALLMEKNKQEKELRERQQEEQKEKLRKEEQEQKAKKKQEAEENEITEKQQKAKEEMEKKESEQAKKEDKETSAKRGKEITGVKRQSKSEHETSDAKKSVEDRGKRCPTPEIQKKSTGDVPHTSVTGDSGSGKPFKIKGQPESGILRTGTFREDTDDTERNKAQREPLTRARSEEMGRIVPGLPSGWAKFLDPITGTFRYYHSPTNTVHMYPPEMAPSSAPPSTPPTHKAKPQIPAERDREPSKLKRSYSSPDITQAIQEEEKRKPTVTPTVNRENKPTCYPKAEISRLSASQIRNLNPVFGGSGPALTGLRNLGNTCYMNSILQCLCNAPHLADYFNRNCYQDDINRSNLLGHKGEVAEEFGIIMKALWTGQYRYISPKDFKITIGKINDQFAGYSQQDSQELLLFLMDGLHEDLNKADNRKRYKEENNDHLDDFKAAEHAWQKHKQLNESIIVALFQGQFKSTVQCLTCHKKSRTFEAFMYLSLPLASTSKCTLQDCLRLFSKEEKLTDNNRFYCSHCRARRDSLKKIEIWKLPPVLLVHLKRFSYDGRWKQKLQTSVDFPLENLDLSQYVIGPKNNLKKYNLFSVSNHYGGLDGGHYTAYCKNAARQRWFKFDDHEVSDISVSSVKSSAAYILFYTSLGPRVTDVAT
Method in brief: as §1

Measured: log2 ratio of Biotin-Ahx-Ub-VS probe labelling

O=C(CCl)Nc1cc(Cl)ccc1-n1cncn1
inactive: USP42 0.477 | USP46 -0.691 | USP47 -0.4 | USP48 -0.638 | USP5 -0.61 | USP54 0.943 | USP8 -0.73
active: USP7 -1.33
